# From PubChem BioAssay (NCI)
# The panel holds about 83,000 compounds, 20% with a hit somewhere; the sample as a whole holds those more often.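 Cells were grown in 96-well plates and exposed to the test compound at a single concentration for 48 hours; results are reported as percent growth, with values below 10 considered active.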 Unmarked numbers belong to inactive results. Active and inactive are the calls of the source.
# System: HS 578T breast
# Assay: NCI-60 one-dose screen, 48 h (100 = growth as untreated, 0 = no growth, -100 = all killed)
# Conditions: 10 µM unless noted
# Procedure: Growth inhibition of the HS 578T human tumor cell line is measured as a screen for anti-cancer activity. Cells are grown in 96 well plates and exposed to the test compound for 48 hours. Compounds are tested at a single concentration, which is 10^-5 M for most compounds. The reported endpoint is percent growth (GI% or GIPRCNT), where numbers from 0 - 100% represent growth inhibition, and numbers from -100% - 0 represent cell death. For example, a value of 40 represents 60% growth inhibition. A value of 0 means no net growth occurred over the course of the experiment. A value of -40 indicates 40% of cells at the beginning of the experiment died by the end of the experiment. A value of -100 means all cells are dead at the end of the experiment.
# NCI-60 Human Tumor Cell Lines Screen was performed using the standard one-dose NCI protocol, which is described in more detail at https://dtp.cancer.gov/discovery_development/nci-60/default.htm.
# Compounds with GIPRCNT values below 10 were considered active. Activity score was based on GIPRCNT using the following formula: […]
# Score is 0 for GIPRCNT values of 100 or above, 50 for GIPRCNT values of 0, and 100 for GIPRCNT values of -100.
row,Structure (SMILES),growth
1,COc1ccc(Nc2nc(SC)nc(-c3cccc([N+](=O)[O-])c3)c2C#N)cc1,42.1%
2,CN1CCN(Cc2ccc(NC(=O)c3cncc(C#Cc4cncn5ccnc45)c3)cc2C(F)(F)F)CC1,69.6%
3,COc1ccc(-c2cc(-c3ccc(Nc4ccnc5cc(Cl)ccc45)cc3)nc(N3CCOCC3)n2)cc1,-11.4% (active)
4,COc1cc(C2CC(=O)c3ccccc3N2)cc(OC)c1OC (stereo not given),99.1%
5,O=[N+]([O-])c1ccc(Nc2nc(NCCN3CCOCC3)ncc2[N+](=O)[O-])cc1,87.8%
6,O=S(=O)(Nc1ccc(Cl)c(F)c1)c1ccc(-c2cnc(C3CC3)o2)cc1,16.1%
7,CC1=C(O)C(=O)C(C(C#N)(C#N)C(C#N)C#N)C1 (stereo not given),98.9%
8,Cn1ncc2c(=O)nc3c(-c4ccccc4)n[nH]n3c21,108%
9,COc1cccc(-c2nc3sccn3c2-c2ccnc(NCCCNS(=O)(=O)c3c(Cl)cccc3Cl)c2)c1,76.1%
10,O=C(CN1C(=O)/C(=C/c2ccc(Cl)cc2)SC1=S)NCCCN1CCOCC1,84.2%
11,Cc1nn(-c2cc(=O)[nH]c3ccccc23)c(N)c1C#N,98.6%
12,CC(C)CSc1nc(N)nc2c1ncn2C1OC(CO)C(O)C1O (stereo not given),103%
13,Fc1ccc(CNc2cccc3[nH]c(C(F)(F)F)nc23)cc1,82.3%
14,O=C1c2cccc3cccc(c23)C(=O)N1CCCCN1CCN(CCCCOc2ccc(-c3nc4ccc(N5CCOCC5)cc4[nH]3)cc2)CC1,86.6%
15,COc1ccc2nc(NC(=O)CSc3nnc4n3S(=O)(=O)c3ccccc3N4c3ccccc3)sc2c1,89.6%
16,COc1ccc(/C=C/C(=O)c2ccc(O)c(CN3CCN(c4cc5c(cc4F)c(=O)c(C(=O)O)cn5C4CC4)CC3)c2)cc1,35.4%
17,COc1ccc(-c2nc3ccc(-c4nc5ccc(N6CCN(c7ccccc7)CC6)cc5[nH]4)cc3[nH]2)cc1OC,-0.217% (active)
18,COc1cc(-c2nn(-c3ccc(C)cc3)cc2C(=O)O)ccc1O,103%
19,O=C1c2cc3c(cc2-c2c1c1ccc(Cl)cc1c(=O)n2CCCN1CCOCC1)OCO3,108%
20,Cc1cn2c(/C=C3/C(=O)Nc4c3ccc3ccccc43)c(C(F)(F)F)nc2s1,16.5%

row,Structure (SMILES),growth
1,CCOc1cc2ncc(C#N)c(Nc3ccc(OCc4cccc(F)c4)c(Cl)c3)c2cc1NC(=O)CC1CCSS1 (stereo not given),55.9%
2,C=C(C)[C@@H]1CC[C@]2(C(N)=O)CC[C@]3(C)[C@H](CC[C@@H]4[C@@]5(C)C/C(=C/c6ccco6)C(=O)C(C)(C)[C@@H]5CC[C@]43C)[C@@H]12,95.3%
3,C=C(C)[C@@H]1CC[C@]2(C(=O)OC)CC[C@]3(C)[C@H](CC[C@@H]4[C@@]5(C)C/C(=C/c6ccc(OC)cc6)C(=O)C(C)(C)[C@@H]5CC[C@]43C)[C@@H]12,94.9%
4,CC1=NN(c2nc(-c3ccc(Cl)cc3)c(C#N)c(N3CCOCC3)n2)C(=O)C1,54.6%
5,O=[N+]([O-])c1cnc(N2CCN(CC3CC3)CC2)nc1N1CCN(CC2CC2)CC1,77.5%
6,COc1ccc(/C=C/c2nc3ccccc3nc2/C=C/c2ccc(OC)cc2)cc1,90.8%
7,O=C1/C(=C/c2cn(-c3ccccc3)nc2-c2ccccc2)SC(=S)N1CCc1ccccc1,104%
8,COc1cc2c(cc1-c1c(C)noc1C)ncc1nc(C3CCC(F)(F)CC3)n([C@H](C)COC(F)F)c12,13.9%
9,COc1cc(-c2nn(-c3ccc(Br)cc3)cc2C(=O)O)ccc1O,101%
10,CSc1ccc(SC2c3ccc(C)cc3Oc3nc(N)c(C#N)c(N)c32)cc1 (stereo not given),-8.07% (active)
11,CCCCN1CCCn2c1nc1c2c(=O)n(CCC)c(=O)n1CCC,96.4%
12,O=C(COc1cccc(/C=C2\COc3ccc(Cl)cc3C2=O)c1)c1ccc(Cl)cc1,72.3%
13,Cc1nn(-c2ccc(F)cc2)c2ncnc(Nc3ccc(NC(=O)Nc4ccc(Cl)c(C(F)(F)F)c4)cc3)c12,31.3%
14,O=C(COc1cccc(/C=C2\CSc3ccccc3C2=O)c1)Nc1nccs1,-8.26% (active)
15,COc1cc(/C=C/C(=O)c2ccc(O)c(CN3CCN(c4cc5c(cc4F)c(=O)c(C(=O)O)cn5C4CC4)CC3)c2)cc(OC)c1OC,38.1%
16,COc1ccc(/C=C/C(=O)c2cc(O)ccc2O)cc1,106%
17,c1ccc(CCNc2ncnc3[nH]ncc23)cc1,66.3%
18,CC(=O)O[C@H]1CC[C@]2(C)[C@H]3CC=C4[C@@H]5CC(C)(C)CC[C@]5(C(=O)NCCNCCNCCN)CC[C@@]4(C)[C@]3(C)CC[C@H]2C1(C)C,92.2%
19,CCOc1nc(-c2ccccc2)cc2c(O)c(C(=O)N/N=C/c3ccc(O)cc3O)[nH]c(=O)c12,82.9%
20,O=C1c2cccc3cccc(c23)C(=O)N1CCCCCN1CCN(CCCCCOc2ccc(-c3nc4ccc(N5CCOCC5)cc4[nH]3)cc2)CC1,107%
